Assay results as given in PMC3218832.

Molecular target: T1, p52p52 homodimer (Homo sapiens, UniProt Q00653 4-332)
T1 sequence: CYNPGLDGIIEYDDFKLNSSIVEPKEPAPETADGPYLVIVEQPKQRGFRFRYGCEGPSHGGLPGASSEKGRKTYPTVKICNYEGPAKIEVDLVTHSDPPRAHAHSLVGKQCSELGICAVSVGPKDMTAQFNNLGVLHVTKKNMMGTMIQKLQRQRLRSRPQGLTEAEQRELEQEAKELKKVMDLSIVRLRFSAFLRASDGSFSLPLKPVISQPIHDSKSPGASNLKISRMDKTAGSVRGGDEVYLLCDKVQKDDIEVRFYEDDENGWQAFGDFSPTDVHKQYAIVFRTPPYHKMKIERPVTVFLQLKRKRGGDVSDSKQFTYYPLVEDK
Experiment: protein binding microarray; high values mean tight binding
Conditions: dsDNA, one strand shown

Row | Sequence | binding signal [z-score]
1 | AAGAAAGCCCT | -0.426
2 | AGGATCTCCCC | 0.969
3 | CGATGTACCCC | -0.0732
4 | AGATATCTCCT | -0.623
5 | GGGAACGCCCT | 0.394
6 | AGGATAGCCCT | -0.582
7 | AAGTTATCCCC | 0.864
8 | AGAAGGCCCCT | 0.0419
9 | CGAAAGTTCCT | -0.53
10 | CGGTTATCCCT | 0.38
11 | AGAAAACTCCC | 0.9
12 | GAAAGTGCCCC | 0.105
13 | AGGTTTATCCT | -0.558
14 | GAAGAATCCCC | 2.18
15 | AAGTATGCCCC | -0.0889
16 | GAGTAATTCCT | -0.525
17 | CAAAGTTTCCT | -0.572
18 | AAATACACCCC | 0.0531
19 | AAGAATGTCCC | 0.691

Row | Sequence | binding signal [z-score]
20 | AAATGCTTCCC | -0.425
21 | AAGATGCCCCC | 0.461
22 | GAGGTTGCCCT | -0.704
23 | CGAAGACTCCC | -0.407
24 | GGATGCATCCC | -0.436
25 | GAATGCCTCCT | -0.691
26 | AAGTACATCCC | -0.37
27 | CAGTGACCCCT | -0.0283
28 | GAGGGCTCCCC | -0.0309
29 | GAGTGTGCCCT | -0.704
30 | AGAATGCTCCC | -0.418
31 | CGATGTCTCCT | -0.736
32 | CGATGGGCCCT | -0.601
33 | CAAGGTTCCCC | 1.29
34 | CAGAAGATCCT | -0.765
35 | GAAATGACCCT | -0.304
36 | AGGTACGCCCC | 0.402
37 | GGATAATCCCC | 2.24
38 | CGGGGACCCCT | 0.639

Molecular target: RELA (p65) subunit of heterodimer;p50 subunit (Homo sapiens;Homo sapiens, UniProt Q04206;P19838 1-307;7-356)
Experiment: as above
Conditions: dsDNA, one strand shown

Sequence of RELA (p65) subunit of heterodimer;p50 subunit (Q04206 1-307, chain 1 of 2): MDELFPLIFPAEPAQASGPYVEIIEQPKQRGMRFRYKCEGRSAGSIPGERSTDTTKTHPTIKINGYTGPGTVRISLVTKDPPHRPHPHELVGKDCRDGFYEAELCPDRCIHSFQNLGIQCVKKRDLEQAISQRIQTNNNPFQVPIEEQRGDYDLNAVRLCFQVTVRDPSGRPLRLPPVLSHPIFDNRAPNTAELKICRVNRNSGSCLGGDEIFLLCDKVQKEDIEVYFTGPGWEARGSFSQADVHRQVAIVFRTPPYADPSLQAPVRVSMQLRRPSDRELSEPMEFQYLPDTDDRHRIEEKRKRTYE
Sequence of RELA (p65) subunit of heterodimer;p50 subunit (P19838 7-356, chain 2 of 2): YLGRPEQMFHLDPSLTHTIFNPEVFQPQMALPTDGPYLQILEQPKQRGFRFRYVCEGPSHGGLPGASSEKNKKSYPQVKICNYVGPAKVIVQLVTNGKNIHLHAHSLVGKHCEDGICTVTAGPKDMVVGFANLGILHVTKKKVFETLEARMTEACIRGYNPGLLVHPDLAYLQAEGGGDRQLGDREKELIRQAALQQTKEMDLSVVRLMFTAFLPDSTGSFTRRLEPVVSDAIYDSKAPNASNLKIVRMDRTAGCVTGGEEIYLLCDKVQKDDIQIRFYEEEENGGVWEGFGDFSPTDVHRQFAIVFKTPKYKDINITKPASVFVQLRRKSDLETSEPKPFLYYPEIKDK

Row | Sequence | binding signal [z-score]
39 | AAGAAAGCCCT | -0.68
40 | AGGATCTCCCC | 1.28
41 | CGATGTACCCC | -0.125
42 | AGATATCTCCT | -0.927
43 | GGGAACGCCCT | 0.492
44 | AGGATAGCCCT | -0.78
45 | AAGTTATCCCC | 0.995
46 | AGAAGGCCCCT | 0.306
47 | CGAAAGTTCCT | -0.689
48 | CGGTTATCCCT | 0.0537
49 | AGAAAACTCCC | 1.14
50 | GAAAGTGCCCC | 0.655
51 | AGGTTTATCCT | -1.01
52 | GAAGAATCCCC | 2.18
53 | AAGTATGCCCC | 0.289
54 | GAGTAATTCCT | -0.42
55 | CAAAGTTTCCT | -0.313
56 | AAATACACCCC | 0.224
57 | AAGAATGTCCC | 0.927

Row | Sequence | binding signal [z-score]
58 | AAATGCTTCCC | -0.0858
59 | AAGATGCCCCC | 0.893
60 | GAGGTTGCCCT | -0.605
61 | CGAAGACTCCC | -0.172
62 | GGATGCATCCC | -0.723
63 | GAATGCCTCCT | -0.691
64 | AAGTACATCCC | -0.432
65 | CAGTGACCCCT | -0.321
66 | GAGGGCTCCCC | 0.109
67 | GAGTGTGCCCT | -0.552
68 | AGAATGCTCCC | -0.467
69 | CGATGTCTCCT | -0.843
70 | CGATGGGCCCT | -0.968
71 | CAAGGTTCCCC | 1.68
72 | CAGAAGATCCT | -1.33
73 | GAAATGACCCT | -0.247
74 | AGGTACGCCCC | 0.321
75 | GGATAATCCCC | 2.07
76 | CGGGGACCCCT | 0.43
